PubChem BioAssay
The source made the active and inactive calls.

How the values were obtained:
[1] = optical density shifts of acrAB sulA E. coli – strain DRC41, OD650, 48 h, E. coli filamentation inducer project, primary screen (AID 1152); details: higher = more signal, called active from +8 up or from −8 down;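 further: E. coli MC1000 strain DRC41 lacking acrAB efflux pump and sulA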
[2] = probe aLefty1 binding on compound microarray – biochemical, small-molecule microarray, 635/667 nm fluorescence, primary screen (AID 1153); details: higher = more signal;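 further: score merges spot fluorescence with signal-to-noise ratio from the scanned slide images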
[3] = plasmodial surface anion channel blockers, osmotic lysis – cell-based, P. falciparum Indochina, OD700, 1 h, primary screen (AID 1154); details: P. falciparum Indochina infected RBC osmotic lysis, higher = more signal, called active from +8 up or from −8 down
[4] = plasmodial surface anion channel blockers, osmotic lysis – cell-based, P. falciparum Indochina, OD700, 2 h, primary screen (AID 1155);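 further: lysis reports solute entry through the parasite surface anion channel PSAC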; details: P. falciparum Indochina infected erythrocytes, higher = more signal, called active from +8 up or from −8 down
[5] = changes in parasitized red cell lysis, either direction – P. falciparum Indochina, OD700, 3 h, PSAC antagonist project, primary screen (AID 1156); details: P. falciparum-infected erythrocytes, osmotic lysis, higher = more signal, called active from +8 up or from −8 down
[6] = plasmodial surface anion channel blockers, osmotic lysis – cell-based, P. falciparum Indochina, OD700, 18 h, primary screen (AID 1157); details: P. falciparum Indochina infected erythrocytes, osmotic lysis OD700, 18 h; higher = more signal, called active from +8 up or from −8 down
[7] = S6 kinase pathway phospho-S6 level changes – cell-based, A549, cytoblot, luminescence, serum-stimulated, primary screen (AID 1158); details: 5 h, higher = more signal;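 further: serum-stimulated A549 lung adenocarcinoma cells; signal is phosphorylated S6 detected by cytoblot immunostaining with HRP secondary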
[8] = target: NADPH oxidase 2 (Homo sapiens) (UniProt P04839); assay: compounds shifting NOX2 Amplex Red fluorescence – cell-based, HEK293-NOX2, PMA-stimulated, NOX inhibitor project, primary screen (AID 1159); details: 45 min, higher = more signal, called active from +8 up or from −8 down; further: test concentration not given here
[9] = target: NADPH oxidase 4 (Homo sapiens) (UniProt Q9NPH5); assay: compounds shifting NOX4 Amplex Red fluorescence – cell-based, HEK293-NOX4, tetracycline-induced, NOX inhibitor project, primary screen (AID 1160); details: HEK293-NOX4, Amplex Red H2O2 fluorescence, 45 min; higher = more signal, called active from +8 up or from −8 down
[10] = target: NADPH oxidase 5 (Homo sapiens) (UniProt Q96PH1); assay: compounds shifting NOX5 Amplex Red fluorescence – cell-based, HEK293-NOX5, NOX inhibitor project, primary screen (AID 1161); details: HEK293-NOX5, ionomycin, 45 min, higher = more signal
[11] = compound effects on lung adenocarcinoma cell viability – A549, calcein-AM fluorescence, 48 h, basal, profiling panel (AID 1162); details: higher = more signal; further: test concentration not given here
[12] = compound effects on differentiated 3T3-L1 adipocyte viability – cell-based, 3T3-L1 adipocytes, calcein-AM fluorescence, 48 h, basal, profiling panel (AID 1163); details: 3T3-L1 adipocytes viability, higher = more signal; further: test concentration not given here
[13] = compound effects on hepatocellular carcinoma cell viability – HepG2, calcein-AM fluorescence, 48 h, basal, profiling panel (AID 1164); details: higher = more signal; further: test concentration not given here
[14] = compound effects on multiple myeloma cell viability – MM1S, calcein-AM fluorescence, 48 h, basal, profiling panel (AID 1165); details: higher = more signal;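 further: viability of MM1S multiple myeloma cells under basal unstimulated conditions; test concentration not given here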
[15] = calcein-AM signal in unstimulated myeloma cells – cell-based, calcein-AM fluorescence, 48 h, PK04 Diversity Set, profiling panel (AID 1166); details: RPMI8226 myeloma viability, higher = more signal;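 further: cells grown under basal conditions without added stimulus; test concentration not given here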
[16] = JC-1 mitochondrial signal, unstimulated HepG2 cells – cell-based, JC-1 fluorescence, 24 h, 100 nL compound, profiling panel (AID 1167); details: HepG2 mitochondrial potential, higher = more signal; further: test concentration not given here
[17] = JC-1 mitochondrial signal, unstimulated adipocytes – cell-based, JC-1 fluorescence, 3T3-L1 adipocytes, 24 h, 100 nL compound, profiling panel (AID 1168); details: JC-1 mitochondrial fluorescence, higher = more signal, called active from +8 up or from −8 down; further: test concentration not given here
[18] = JC-1 mitochondrial signal, unstimulated myeloma cells – cell-based, JC-1 fluorescence, RPMI8226, 24 h, 100 nL compound, profiling panel (AID 1169); details: JC-1 mitochondrial potential fluorescence, higher = more signal; further: test concentration not given here
[19] = JC-1 mitochondrial signal, unstimulated MM1S myeloma – cell-based, JC-1 fluorescence, 24 h, 100 nL compound, profiling panel (AID 1170); details: MM1S mitochondrial potential, higher = more signal; further: test concentration not given here
[20] = resazurin metabolic signal in A549 cells – cell-based, resazurin fluorescence, 24 h, PK04 Diversity Set, profiling panel (AID 1171); details: A549 viability, higher = more signal, called active from +8 up or from −8 down; further: test concentration not given here

Chain of NADPH oxidase 2 (Homo sapiens) (P04839 whole entry, looked up): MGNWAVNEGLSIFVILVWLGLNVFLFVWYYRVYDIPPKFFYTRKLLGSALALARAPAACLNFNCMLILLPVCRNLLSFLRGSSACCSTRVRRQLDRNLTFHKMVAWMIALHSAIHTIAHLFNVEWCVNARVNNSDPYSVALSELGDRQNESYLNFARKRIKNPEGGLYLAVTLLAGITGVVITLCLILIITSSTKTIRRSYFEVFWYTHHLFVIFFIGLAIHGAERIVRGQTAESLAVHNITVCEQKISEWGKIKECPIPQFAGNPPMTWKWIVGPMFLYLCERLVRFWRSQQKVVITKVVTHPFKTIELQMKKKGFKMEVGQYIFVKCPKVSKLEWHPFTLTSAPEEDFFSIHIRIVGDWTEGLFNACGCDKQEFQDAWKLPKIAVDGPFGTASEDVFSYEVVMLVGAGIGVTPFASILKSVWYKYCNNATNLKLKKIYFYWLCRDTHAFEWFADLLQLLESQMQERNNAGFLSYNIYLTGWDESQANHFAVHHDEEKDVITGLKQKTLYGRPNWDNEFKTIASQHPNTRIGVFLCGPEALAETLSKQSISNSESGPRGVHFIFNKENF
Chain of NADPH oxidase 4 (Homo sapiens) (Q9NPH5 whole entry, looked up): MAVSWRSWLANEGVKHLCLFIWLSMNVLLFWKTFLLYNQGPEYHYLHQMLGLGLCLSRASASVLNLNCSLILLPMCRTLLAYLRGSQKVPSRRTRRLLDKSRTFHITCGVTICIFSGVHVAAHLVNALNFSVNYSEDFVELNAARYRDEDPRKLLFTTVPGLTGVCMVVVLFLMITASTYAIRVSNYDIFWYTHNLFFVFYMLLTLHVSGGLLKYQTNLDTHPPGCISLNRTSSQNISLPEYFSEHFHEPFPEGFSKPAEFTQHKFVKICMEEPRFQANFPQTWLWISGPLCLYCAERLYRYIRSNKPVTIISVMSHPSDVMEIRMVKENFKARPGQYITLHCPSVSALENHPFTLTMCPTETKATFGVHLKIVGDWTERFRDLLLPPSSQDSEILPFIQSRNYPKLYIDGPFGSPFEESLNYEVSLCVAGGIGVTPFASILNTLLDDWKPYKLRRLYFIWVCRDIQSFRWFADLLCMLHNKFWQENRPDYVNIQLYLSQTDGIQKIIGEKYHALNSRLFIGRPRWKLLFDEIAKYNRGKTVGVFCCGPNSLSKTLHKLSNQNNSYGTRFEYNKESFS
Chain of NADPH oxidase 5 (Homo sapiens) (Q96PH1 whole entry, looked up): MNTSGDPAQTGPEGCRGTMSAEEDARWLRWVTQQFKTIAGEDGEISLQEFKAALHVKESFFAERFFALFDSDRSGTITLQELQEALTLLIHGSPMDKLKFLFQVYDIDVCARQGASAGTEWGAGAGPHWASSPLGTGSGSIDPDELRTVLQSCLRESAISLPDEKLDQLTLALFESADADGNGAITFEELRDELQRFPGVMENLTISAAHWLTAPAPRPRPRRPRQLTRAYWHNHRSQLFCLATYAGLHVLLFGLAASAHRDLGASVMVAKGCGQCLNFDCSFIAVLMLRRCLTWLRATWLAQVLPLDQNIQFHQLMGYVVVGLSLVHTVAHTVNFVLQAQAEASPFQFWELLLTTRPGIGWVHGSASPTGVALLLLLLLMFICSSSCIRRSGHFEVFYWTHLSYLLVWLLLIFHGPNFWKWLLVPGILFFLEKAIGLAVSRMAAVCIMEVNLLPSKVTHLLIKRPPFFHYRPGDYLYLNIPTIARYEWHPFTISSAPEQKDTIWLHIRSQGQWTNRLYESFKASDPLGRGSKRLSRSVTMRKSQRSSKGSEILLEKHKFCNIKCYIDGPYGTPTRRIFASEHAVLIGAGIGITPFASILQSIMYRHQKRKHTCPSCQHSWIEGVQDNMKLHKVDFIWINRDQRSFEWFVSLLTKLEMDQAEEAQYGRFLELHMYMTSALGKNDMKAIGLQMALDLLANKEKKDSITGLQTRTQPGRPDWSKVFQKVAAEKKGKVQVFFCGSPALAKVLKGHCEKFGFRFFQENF

Structure (SMILES) | z-score [1] | composite z-score [2] | z-score [3] | z-score [4] | z-score [5] | z-score [6] | z-score [7] | z-score [8] | z-score [9] | z-score [10] | z-score [11] | z-score [12] | z-score [13] | z-score [14] | z-score [15] | z-score [16] | z-score [17] | z-score [18] | z-score [19] | z-score [20]
C[N+](C)(C)CCCCCCNC(=O)[C@H]1C[C@H]2C(=O)NCC(=O)N2[C@H]1c1cccc(OCCO)c1 | -0.191 (inactive) | -0.259 | 2.76 (inactive) | 0.462 (inactive) | -1.36 (inactive) | 0.179 (inactive) | 0.142 | 0.752 (inactive) | 1.12 (inactive) | 1.24 | -0.292 | -0.207 | -0.528 | 0.112 | 0.579 | -1.52 | -0.529 (inactive) | 0.0573 | 0.127 | 0.749 (inactive)
CC(=O)c1ccc(C(O)C2C=CC3C(=O)N(C)C(=O)C3N2NC(=O)OC(C)(C)C)cc1 (stereo not given) | -1.33 (inactive) | 0.186 | 1.24 (inactive) | 0.957 (inactive) | 0.0395 (inactive) | 0.95 (inactive) | -1.51 | -0.455 (inactive) | -1.57 (inactive) | -1.01 | -1.02 | -0.701 | -0.831 | -0.682 | -0.193 | -1.29 | -0.82 (inactive) | -0.539 | 0.485 | -0.659 (inactive)
C=CCOC(=O)[C@@H]1[C@H]2C(=O)O[C@H](c3ccccc3)[C@H](c3ccccc3)N2[C@H](c2ccc(OCCOC(=O)[C@H]3C[C@H]4C(=O)NCC(=O)N4[C@H]3c3ccc(O)cc3)cc2)[C@@]12C(=O)Nc1ccc(I)cc12 | -0.707 (inactive) | -0.154 | 8.8 (active) | 2.39 (inactive) | 0.345 (inactive) | 1.16 (inactive) | 0.379 | 0.588 (inactive) | 0.812 (inactive) | 0.711 | -0.441 | -0.105 | 0.273 | -0.172 | -0.0622 | -1.59 | 0.91 (inactive) | -0.772 | -1 | 1.1 (inactive)
CCCC[C@@H](O)C1=C(COC)Cn2c(=O)n(-c3ccccc3)c(=O)n2[C@H]1CO | 4.01 (inactive) | -0.224 | -0.0913 (inactive) | -0.696 (inactive) | -0.304 (inactive) | -2.74 (inactive) | 1.9 | -1.55 (inactive) | 0.208 (inactive) | 0.716 | 0.281 | 0.122 | 0.166 | 0.103 | 0.337 | 0.376 | -0.301 (inactive) | -0.197 | 0.794 | -0.783 (inactive)
COCC(=C=CC[C@@H](O)c1ccc(OCCO)cc1)C[C@@H](O)COCc1ccccc1 | 1.81 (inactive) | 0.0299 | 7.41 (inactive) | 0.416 (inactive) | 0.766 (inactive) | -0.756 (inactive) | 2.43 | -1.16 (inactive) | -0.479 (inactive) | -2.03 | 0.517 | 0.657 | 0.712 | 0.105 | 0.0253 | -1.77 | 0.914 (inactive) | -0.725 | -1.03 | 0.583 (inactive)
COCC1=C([C@H](O)CCc2ccccc2)[C@H](CO)n2c(=O)n(-c3ccccc3)c(=O)n2C1 | 3.47 (inactive) | -0.409 | 2.67 (inactive) | -0.913 (inactive) | -0.618 (inactive) | -1.61 (inactive) | 1.72 | -0.638 (inactive) | -2.05 (inactive) | -0.659 | 0.119 | 0.102 | 0.925 | 0.572 | -0.221 | -0.835 | -0.596 (inactive) | -0.309 | -1.37 | -0.619 (inactive)
C=CCNC(=O)[C@H]1[C@@H]2C(=O)O[C@@H](c3ccccc3)[C@@H](c3ccccc3)N2[C@@H](c2ccc(O)cc2)[C@]12C(=O)Nc1ccc(C#CC3=CCCCC3)cc12 | -0.164 (inactive) | 0.802 | 1.54 (inactive) | 1.23 (inactive) | -0.355 (inactive) | 1.1 (inactive) | -0.101 | 1.18 (inactive) | 0.676 (inactive) | 1.61 | -0.931 | -0.826 | -0.66 | -3.3 | -4.46 | -0.341 | 0.523 (inactive) | -1.14 | -1.79 | -1.63 (inactive)
